From PubChem
FMDV inh: antivirals against foot and mouth disease virus | FMDV antiviral cell-based qHTS | Potency, µM (highest dose often 57.9 µM), inactives show at the highest dose activity change, negative = inhibition, actives largely listed as inhibitors | 410,000 tested, 1.2% active | AID 1159524; calls by dose curve; tested in HEK293T cells; note: read-out not given here; potency is the fitted concentration of half-maximal effect; % is set by controls: 0 for no effect and ±100 for the full control effect; nearly all actives have a fitted effect of over 45% in size
Shiga inhibitor: blocks Shiga toxin action in Vero cells | 290,000 tested, 9.2% active | Vero cells, Shiga toxin protein synthesis inhibition reporter | inhibition, % at 38.7 µM; in the data active = inhibition mostly above about 28%, no sharp cut-off; inactive = mostly below about 43%; note: 0% is about no effect
CHX counter: counter-screen hit for Shiga toxin inhibitors, cycloheximide | cell reporter, cycloheximide protein synthesis inhibition counterscreen | max response, % | 300,000 tested, 12% active; in the data active = max response mostly above about 13%, no sharp cut-off; inactive = mostly below about 14%; note: read at 38.3 µM for the half of the compounds with a filed dose; 0% is about no effect
HCV inh: blocks hepatitis C virus | Potency, µM (series often up to 41.8 µM), for inactives: at the top dose activity change, negative = inhibition, most hits filed as inhibitors | Huh7.5.1 HCVcc-Cre infection, luciferase reporter, 44 h | AID 651820 | 340,000 tested, 3.4% active; active = well fitted inhibition curve with a large enough effect; inconclusive = small, poorly fitted or top-dose-only effect, or another doubt; inactive = no such curve, though single readings can be large or run the other way; note: potency is the fitted concentration of half-maximal effect; % is set by controls: 0 for no effect and ±100 for the full control effect
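Cells (1,000/well) were plated 4 h before compound, then infected with HCVcc-Cre virus (~0.5 moi). After 44 h further culture, infection was read as luciferase luminescence following a 15 min substrate incubation at room temperature.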
Marburg entry inh: inhibitors of Marburg virus binding or cell entry | Marburg virus pseudotyped entry inhibition, cell reporter | Potency, µM (doses to about 37.8 µM), inactives show at the highest dose activity change, negative = inhibition, actives largely listed as inhibitors | 300,000 tested, 1.8% active | AID 540276; calls by dose curve; tested in HEK293 cells; note: potency is the fitted concentration of half-maximal effect; % is set by controls: 0 for no effect and ±100 for the full control effect
Lassa entry inh: Lassa virus entry inhibition; Lassa virus pseudotype entry inhibition, cell reporter; Potency, µM (top dose mostly 37.9 µM), for the others: at the top dose activity change, negative = inhibition, actives largely listed as inhibitors; 300,000 tested, 1.2% active; AID 540256; calls by dose curve; tested in HEK293 cells; note: potency is the fitted concentration of half-maximal effect; % is set by controls: 0 for no effect and ±100 for the full control effect; nearly all actives have a fitted effect of over 50% in size
Active calls of the source: *; ? = inconclusive; nt = no result shown; ! = repeats disagree; [ ] = dose if it differs, or a comment. Most compounds without a hit are left out; they make up all but 13% or so of the library.

SMILES | FMDV inh | Shiga inhibitor | CHX counter | HCV inh | Marburg entry inh | Lassa entry inh
O=C1CCSC2(C(=O)N(Cc3ccccc3)c3ccccc32)N1c1ccccc1 (stereo not drawn) | -29.3% | nt | nt | nt | nt | -17.1%[46.1 µM]
Nc1ccc2c(c1)C(=O)CCC2 | -3.1% | nt | nt | nt | nt | nt
Cc1ccc(S(=O)(=O)N2CCCC2C(=O)NC2CCCCC2)cc1 (stereo not drawn) | -27.4% | -9.8 | -5.6 | -28.9% | 0.2% | -19.6%
CCCCNC(=O)c1sc2ncnc(NCC3CCCO3)c2c1C (stereo not drawn) | 0.8% | nt | nt | nt | nt | nt
CN(C)c1ccc(CNc2ccc3c(c2)ncn3C)cc1 | -1.5% | 17.9 | 19.6* | ? | ? | -28.5%
COC(=O)c1cccc(NC(=O)CCCN2C(=O)NC3(CCCC3)C2=O)c1 | -7.0% | nt | nt | 6.1% | ? | ?
Cc1nc2c(=O)n(C)c(=O)[nH]c2n1Cc1ccccc1 | 21.4% | 19.8 | 36.5* | 16.3% | 21.9% | 2.7%
CCC(C)(C)c1ccc(OCCCC[n+]2cccc(C)c2C)c(C(C)(C)CC)c1 | ? | -24.2 | -2.3 | 17.8µM* | nt | nt
O=C(NC(=S)Nc1cc(Cl)ccc1O)c1cccc(Br)c1 | 43.2% | 89.6* | 41.7* | 11.2µM* | nt | nt
Cc1nc(-c2ccc3c(c2)OCCO3)cs1 | 38.9% | 169.4* | 43.7* | 5.3% | 19.3%[46.1 µM] | ?
C=CCOc1c(OC)cc(/C=N/Nc2cccc(C(=O)O)c2)c(Br)c1Br | 11.4% | 187.2* | 49.9* | 36.3% | ? | -0.1%
C=CCn1c(O)c(C(CC)=Nc2ccc(N(CC)CC)cc2)c(=O)[nH]c1=O | -20.1% | -3.0 | -2.5 | ? | -1.3% | 3.26µM*
CCc1c(C)nc(Nc2nc(C)c3ccc(OC)cc3n2)[nH]c1=O | nt | -11.2 | 0.5 | ? | -5.7% | -10.0%
Cc1ccc(OCCNC(=O)c2cc(C3CC3)nc3c2cnn3C(C)C)cc1 | -29.3% | nt | nt | 12.6µM* | nt | nt
Cc1ccccc1N1CCN(S(=O)(=O)C[C@]23CCC(CC2NC(=O)[C@@H](N)CCS(C)(=O)=O)C3(C)C)CC1 (stereo partly drawn) | -9.8% | nt | nt | -6.9% | ? | nt
Cc1sc(NC(=S)NC(=O)CCc2ccccc2)c(C(N)=O)c1C | -0.9% | 11.1 | -1.3 | ? | ? | ?
COC1=CC(=O)c2ccccc2C1=O | ? | nt | nt | 1µM* | nt | nt
CCCn1c(=O)[nH]c(=O)c2c1nc(-c1ccc(C(F)(F)F)cc1)n2CCOC | ? | 14.2 | -9.4 | -1.6% | 3.8%[46.1 µM] | nt
Oc1ccccc1N1CCN(c2ncnc3scc(-c4ccc(F)cc4)c23)CC1 | -9.7% | -3.2 | 1.4 | 11.2µM* | ? | ?
CC(=NCCc1ccccc1)c1c(O)[nH]c(=O)[nH]c1=O | 6.2% | -8.3 | -0.2 | 2.5% | -6.9%[46.1 µM] | -14.6%
CCC1CCCCN1CCCNC(=O)CSc1nc2nc(C)c(Cc3ccccc3)c(C)n2n1 (stereo not drawn) | -1.3% | -22.4 | -1.4 | -27.7% | -12.9%[46.1 µM] | nt
COc1cc(/C=N/Nc2ccc(C(=O)O)cc2)cc(OC)c1OC | 12.8% | 57.6* | 45.0* | 29.7% | nt | nt
CCc1ccccc1Nc1nc(-c2cccnc2)cs1 | 29.2% | 23.0 | 18.9* | ? | nt | nt
CC1Cc2ccccc2N1C(=O)CSc1nc2ccccc2s1 (stereo not drawn) | 46.6% | 40.8* | 24.5* | -8.6% | 0.5% | 1.0%
CCCN1CCN(C(=O)Nc2ccc(C(=O)OCC)cc2)CC1 | 18.0% | 29.5 | 12.4* | -16.1% | 3.2% | -4.9%
SMILES | FMDV inh | Shiga inhibitor | CHX counter | HCV inh | Marburg entry inh | Lassa entry inh
Cc1ccc(C(=O)N2CCN(c3ccccc3)CC2)cc1C | nt | 42.6* | 27.3* | ? | -0.8% | -2.6%
Cc1cc(/C=C2/C(=O)NN(c3ccccc3)C2=O)c(C)n1-c1ccc(O)cc1 | 17.8µM* | 12.6 | 17.6 | ? | 7.08µM* | ?
COc1ccccc1N=c1sc2ccccc2n1C | nt | 2.5 | 12.8* | 1.78µM* | -16.9% | -2.1%
COc1ccc(NC(=O)c2sc3nc4c(cc3c2N)CN(Cc2ccccc2)CC4)cc1OC | ? | nt | nt | nt | -14.3%[46.1 µM] | 5.6%[46.1 µM]
O=C(COC(=O)/C=C/c1ccc(Cl)c(Cl)c1)NC1CCCC1 | -3.8% | nt | nt | -0.5% | nt | nt
CCOC(=O)C(=CNc1nc2ccc(C(=O)OCC)cc2s1)C(=O)OCC | -12.1% | 2.8 | 0.8 | ? | nt | nt
COc1ccc(NC(=O)c2noc(C(C)C)c2[N+](=O)[O-])cc1 | 18.3% | 50.0* | 36.5* | ? | 0.4%[46.1 µM] | -6.2%[46.1 µM]
COc1cc(NC2c3ccccc3C(=O)N2c2ccc(C)cn2)cc(OC)c1OC (stereo not drawn) | 0.0% | 117.7* | 48.2* | ? | -34.8% | -21.2%
COCc1cc(=O)[nH]c2cc(NC(=O)C(C)(C)CCl)c(C)cc12 | -12.1% | 12.5 | -4.2 | 10.5% | -6.2% | -2.1%
COc1ccccc1OCC(=O)NC1CCCCCC1 | nt | 41.7* | 21.8* | ? | 13.2% | 15.6%
NS(=O)(=O)c1ccc(NS(=O)(=O)c2ccc3c(c2)OCCO3)cc1 | 33.8% | -14.8 | -3.7 | -0.4% | -15.6%[46.1 µM] | 5.9%
O=c1oc2ccccc2cc1-c1nc2c(s1)CCc1ccccc1-2 | 7.8% | 63.0 | 21.5* | -2.4% | 4.5% | 0.1%
CCCCc1c(C)c2ccc(OC)c(/C(C)=N\O)c2oc1=O | -11.5% | 35.0 | 18.8* | ? | 8.9% | -11.4%
CN1CCc2c(OCC(=O)N3N=C(c4cccs4)CC3c3ccc(F)cc3)cccc2C1=O (stereo not drawn) | ? | -1.3 | -1.1 | 4.4% | ? | -12.5%
O=C(CNC(=O)c1ccccc1F)N/N=C/c1ccco1 | 0.5% | 6.5 | 12.3 | 10.2% | nt | nt
CC1CCN(c2oc(-c3cccc4ccccc34)nc2C#N)CC1 | nt | 8.7 | 1.4 | 4.0% | 8.6% | ?
CCN(CC)c1ccc(NC(=S)NC(=O)c2cccs2)cc1 | 6.0% | 87.6* | 46.2* | 12.6µM* | nt | nt
CC1Oc2ccccc2C=C1/C=N/NC(=O)c1ccccc1 (stereo not drawn) | 24.9% | 24.7 | 18.4 | ? | ? | ?
CCN1C(=O)[C@H]2[C@@H](c3ccc(C)cc3)N3C(=O)N(c4ccc(OC)cc4)C(=O)[C@@]3(C)[C@H]2C1=O | -1.5% | -3.5 | -1.3 | 12.8% | nt | nt
CC1CCCC(NC(=O)COC(=O)c2cccc(S(=O)(=O)N3CCCCC3)c2)C1C (stereo not drawn) | -18.3% | nt | nt | 2.0% | nt | nt
COc1ccc(OC)c2nc(-c3cccnc3)ccc12 | 45.7% | 47.5* | 29.2* | ? | 24.9% | 15.7%
O=C(O)c1cccc(OCc2ccccc2Cl)c1 | -23.0% | 121.5* | 111.1* | 14.4% | ? | ?
Cc1csc(NC(=O)CCn2c(=O)oc3ccc(Cl)cc32)n1 | -17.4% | -9.0 | 11.6 | -16.8% | nt | nt
Cc1sc2nc(C(C)C)nc(SCC(=O)N3c4ccccc4CC3C)c2c1C (stereo not drawn) | 0.0% | -4.4 | -0.7 | ? | ? | ?
COc1cccc(-c2nc(=S)c3c(o2)CCCC3)c1 | 50.8% | 120.4* | 42.2* | -11.3% | nt | nt
Cc1ccccc1NC(=O)COC(=O)c1ccc(CSc2ccc(Cl)cc2)cc1 | 22.8% | -1.7 | 2.4 | 19.7% | -1.2% | ?
O=C(O)c1cc(-c2cccs2)[nH]n1 | 19.6% | -1.7 | -6.1 | 6.3% | -15.8% | 12.2%
